# Data reported in PubChem BioAssay (NCATS).
# “And” between values parts separate entries of the source, which are not always exact repeats. Identical values can stand only once. Inconclusive results are not listed. The source made the active and inactive calls. Calls follow the shape of the full dose curve.
# Target: Thyroid hormone receptor beta (Homo sapiens) (UniProt P10828)
# Experiment: qHTS assay for small molecule agonists of thyroid hormone receptor beta signaling (AID 588545)
# Conditions: TR-UAS-bla GripTite HEK 293, beta-lactamase ratio, agonist mode, 18 h; series mostly up to 76.7 µM; activation: at the top concentration
# Summary of the method: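 Cells (2500/well) were seeded, incubated 4 hrs at 37 C, dosed with a compound series, incubated 18 hrs, loaded with CCF4 dye for 2 hrs at RT, then read for fluorescence. Data were scaled between DMSO (0%) and 10 nM T3 (100%).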
# Sequence of Thyroid hormone receptor beta (Homo sapiens) (P10828 whole entry, looked up): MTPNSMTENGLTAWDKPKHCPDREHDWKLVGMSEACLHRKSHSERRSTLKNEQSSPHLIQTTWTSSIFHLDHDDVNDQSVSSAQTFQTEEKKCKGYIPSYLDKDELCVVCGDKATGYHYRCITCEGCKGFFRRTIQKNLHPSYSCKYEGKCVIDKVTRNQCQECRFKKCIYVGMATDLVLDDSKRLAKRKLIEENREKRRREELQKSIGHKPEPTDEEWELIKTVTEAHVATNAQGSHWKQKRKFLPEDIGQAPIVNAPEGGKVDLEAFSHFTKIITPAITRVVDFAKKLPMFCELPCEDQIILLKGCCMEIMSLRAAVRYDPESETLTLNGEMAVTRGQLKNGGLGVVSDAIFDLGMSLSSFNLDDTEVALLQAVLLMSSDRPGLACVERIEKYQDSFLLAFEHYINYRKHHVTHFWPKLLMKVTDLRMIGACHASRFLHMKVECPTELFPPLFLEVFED
SMILES,activation,Potency
CCCC1COC(Cn2cncn2)(c2ccc(Cl)cc2Cl)O1 (centres undefined),-12.9% (inactive),
Cc1cnc(C2=NC(C)(C(C)C)C(=O)N2)c(C(=O)O)c1 (centres undefined),,inactive
O=S(=O)(c1ccc(O)cc1)c1ccc(O)cc1,-6.31% (inactive),
CCOP(=O)(O)C(N)=O,-4.4% (inactive),
COc1ccc(O)c(C(C)(C)C)c1,-7.73% (inactive),
CCOP(=S)(OCC)SCC(=O)NC(C)C,6.59% (inactive),
NS(=O)(=O)C(F)(F)C(F)(F)C(F)(F)C(F)(F)C(F)(F)C(F)(F)C(F)(F)C(F)(F)F,0.303% (inactive),
Clc1ccc([C@]2(Cn3cncn3)C[C@@H](Br)CO2)c(Cl)c1,,inactive
CCOP(=O)(SC(C)CC)SC(C)CC (centres undefined),4.76% (inactive),
C/C(=N\C(N)=O)N(C)Cc1ccc(Cl)nc1,6.53% (inactive),
O=S1OC[C@@H]2[C@H](CO1)[C@@]1(Cl)C(Cl)=C(Cl)[C@]2(Cl)C1(Cl)Cl (some centres undefined),,inactive
FC(F)(F)c1ccc(OCCCOc2c(Cl)cc(OCC=C(Cl)Cl)cc2Cl)nc1,8.02% (inactive),
C=CCC1=C(C)[C@@H](OC(=O)[C@@H]2[C@@H](C=C(C)C)C2(C)C)CC1=O,-12.5% (inactive),
Cc1ccccc1C(=O)Nc1cccc(OC(C)C)c1,-7.18% (inactive),
CCOC1Oc2ccc(OS(C)(=O)=O)cc2C1(C)C (centres undefined),-0.754% (inactive),
Nc1ccc([N+](=O)[O-])cc1Cl,-13.3% (inactive),
CCCCC(CC)C(=O)Cl (centres undefined),-0.366% (inactive),
CCOP(=O)(OCC)SCSCC,-6.96% (inactive),
CCOP(=O)(OCC)SCSC(C)(C)C,-4.4% (inactive),
CNC(=O)Oc1ccc(N(C)C)c(C)c1,-14.3% (inactive),
COC(=O)c1ccccc1CS(=O)(=O)NC(=O)Nc1nc(OC)cc(OC)n1,8.69% (inactive),
Cc1cc(Cl)ccc1OCC(=O)O,,inactive
CCOP(=S)(OCC)Oc1cnc2ccccc2n1,1.71% (inactive),
CCOP(=S)(S)OCC,-2.69% (inactive),
CCCCN(CC)C(=O)SCCC,2.95% (inactive),
O=[N+]([O-])c1ccc(Oc2ccc(C(F)(F)F)cc2[N+](=O)[O-])cc1,2.77% (inactive),

# System: not listed separately
# Experiment: qHTS assay for small molecule antagonists of retinoid X receptor alpha signaling (AID 588546);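 also: cells stimulated with 9-cis-retinoic acid as agonist; % is scaled to controls: 0 for no effect and ±100 for the full control effect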
# Conditions: HEK293T RXRa-UAS-bla, beta-lactamase ratio, antagonist mode; measured here: W530 green channel, cytotoxicity proxy
# Summary of the method: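 Beta-lactamase reporter inhibition, read as CCF4 fluorescence ratio (ex 405, em 460/530 nm) after 2 h at RT. HEK293T UAS-bla cells, 2500/well, were stimulated with 9-cis-RA at 500 or 100 nM final alongside test compound for 18 h at 37 C.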
row,SMILES,max response
1,C/C(=N\NC(=O)Nc1cc(F)cc(F)c1)c1ncccc1C(=O)O,-5.57% and -1.16%
2,CCCC1COC(Cn2cncn2)(c2ccc(Cl)cc2Cl)O1 (centres undefined),5.44%
3,Cc1cnc(C2=NC(C)(C(C)C)C(=O)N2)c(C(=O)O)c1 (centres undefined),8.17%
4,O=S(=O)(c1ccc(O)cc1)c1ccc(O)cc1,-5.39%
5,CCOP(=O)(O)C(N)=O,-9.11%
6,CCOc1nc(NC)nc(NC(=O)NS(=O)(=O)c2ccccc2C(=O)OC)n1,-10.6%
7,COc1ccc(O)c(C(C)(C)C)c1,-10.9%
8,CCOP(=S)(OCC)SCC(=O)NC(C)C,-8.13%
9,NS(=O)(=O)C(F)(F)C(F)(F)C(F)(F)C(F)(F)C(F)(F)C(F)(F)C(F)(F)C(F)(F)F,-4.16%
10,Clc1ccc([C@]2(Cn3cncn3)C[C@@H](Br)CO2)c(Cl)c1,-15.6% and -7.06%
11,CCOP(=O)(SC(C)CC)SC(C)CC (centres undefined),-3.17%
12,CNC(=O)Oc1cccc2c1OC(C)(C)C2O (centres undefined),-12.4%
13,C/C(=N\C(N)=O)N(C)Cc1ccc(Cl)nc1,-9.48%
14,O=S1OC[C@@H]2[C@H](CO1)[C@@]1(Cl)C(Cl)=C(Cl)[C@]2(Cl)C1(Cl)Cl (some centres undefined),9.73% and 12.8%
15,FC(F)(F)c1ccc(OCCCOc2c(Cl)cc(OCC=C(Cl)Cl)cc2Cl)nc1,-14.8%
16,C=CCC1=C(C)[C@@H](OC(=O)[C@@H]2[C@@H](C=C(C)C)C2(C)C)CC1=O,-5.3%
17,Cc1ccccc1C(=O)Nc1cccc(OC(C)C)c1,-1.03%
18,CCOC1Oc2ccc(OS(C)(=O)=O)cc2C1(C)C (centres undefined),-7.46%
